The structures appear in SMILES notation. Structures can show the parent of a compound that is named as a salt. ± gives the standard deviation of the averaged measurements. Whole data set: some 1,900 compounds, median “normalised cell viability (NPI; 0 = phenylarsine oxide control, 1 = DMSO control)” near 1, cut for the lowest 2% near 0.039. The entries come from a sample that favours the lowest values as a whole.

The record followed here is the supplement of paper PMC8285479.

The experiment has as its system NCI-H1944. Description: normalised cell viability (NPI; 0 = phenylarsine oxide control, 1 = DMSO control) (fraction of DMSO control); NCI-H1944 is a non-small cell lung cancer line; higher = more viable cells (less compound toxicity). The settings on record: 6 days.
Setting [1] is: glucocorticoid arm: hydrocortisone 2.75 uM co-treatment, compound 1 µM.
Where [2] appears, read: glucocorticoid arm: hydrocortisone 2.75 uM co-treatment, compound 5 µM.
[3] abbreviates: glucocorticoid arm: hydrocortisone 2.75 uM pre-treated 2 days and continued, compound 1 µM.
[4] abbreviates: glucocorticoid arm: hydrocortisone 2.75 uM pre-treated 2 days and continued, compound 5 µM.
The mark [5] stands for this setting: glucocorticoid arm: vehicle, compound 1 µM.
Setting [6] is: glucocorticoid arm: vehicle, compound 5 µM.
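Further: CTB read-out in 384-well plates, triplicate wells, NPI normalised per plate against 1 µM phenylarsine oxide (0) and 0.1% DMSO (1) controls.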

With `O=c1[nH]c(=O)n([C@H]2C[C@H](O)[C@@H](CO)O2)cc1/C=C/Br` [(E)-5-(2-Bromovinyl)-2'-deoxyuridine], the normalised cell viability is, setting by setting: under setting [1], 1.013 ± 0.0058; under setting [2], 1.01 ± 0.01; under setting [3], 1.003 ± 0.0061; under setting [4], 1.015 ± 0.0071; under setting [5], 0.9783 ± 0.0055; under setting [6], 0.9897 ± 0.0049.
Consider `C[C@@H](NC(=O)/C(C#N)=C/c1ccc(O)c(O)c1)c1ccccc1` [Tyrphostin AG 527], for which the normalised cell viability is, setting by setting: under setting [1], 1.013 ± 0.0058; under setting [2], 0.9963 ± 0.0038; under setting [3], 0.879 ± 0.22; under setting [4], 0.999 ± 0.011; under setting [5], 1.003 ± 0.0058; under setting [6], 1.003 ± 0.0061.
Turning to `CCC[C@H](NC(=O)/C(C#N)=C/c1cccc(Br)n1)c1ccccc1`, the normalised cell viability reads like this: under setting [1], 1.017 ± 0.0058; under setting [2], 0.726 ± 0.1; under setting [3], 1.02 ± 0.01; under setting [4], 1.09 ± 0.025; under setting [5], 0.996 ± 0.0046; under setting [6], 0.339 ± 0.026.
On to `C[C@H](NC(=O)/C(C#N)=C/c1cccc(Br)n1)c1ccccc1`, for which the normalised cell viability reads like this: under setting [1], 1.01 ± 0.012; under setting [2], 1.06 ± 0.032; under setting [3], 1.02 ± 0.017; under setting [4], 1.048 ± 0.0075; under setting [5], 0.9985 ± 0.0098; under setting [6], 0.0147 ± 0.011.
As for `CN/C(=N\c1ccc(C2=NNC(=O)CC2C)cc1)NC#N` (configuration not stated), the normalised cell viability reads like this: under setting [1], 0.9943 ± 0.0046; under setting [2], 0.992 ± 0.018; under setting [3], 0.875 ± 0.22; under setting [4], 0.9957 ± 0.0051; under setting [5], 0.995 ± 0.005; under setting [6], 0.997 ± 0.0052.
In the case of `CCN1C(=CC(C)=O)Sc2ccc(OC)cc21`, the normalised cell viability came out at 0.982 ± 0.01 under setting [1]; 0.823 ± 0.013 under setting [2]; 0.994 ± 0.017 under setting [3]; 0.839 ± 0.021 under setting [4]; 1.01 ± 0.01 under setting [5]; 0.983 ± 0.017 under setting [6].
Regarding `Cc1cc(N2CCOCC2)cc2[nH]c(-c3c(NCC(O)c4cccc(Cl)c4)cc[nH]c3=O)nc12` (configuration not stated), the normalised cell viability is, setting by setting: under setting [1], 0.277 ± 0.0085; under setting [2], 0.205 ± 0.011; under setting [3], 0.3733 ± 0.0021; under setting [4], 0.267 ± 0.0095; under setting [5], 0.753 ± 0.051; under setting [6], 0.263 ± 0.036.
As to `CCCCCCCCCCCCCCCC(=O)NCC(COP(=O)([O-])OCC[N+](C)(C)C)OCC` (racemic) [rac-2-Ethoxy-3-hexadecanamido-1-propylphosphocholine], the normalised cell viability by setting is: under setting [1], 1.01 ± 0.01; under setting [2], 1.09 ± 0.023; under setting [3], 1.007 ± 0.0058; under setting [4], 1.113 ± 0.0058; under setting [5], 1.013 ± 0.0058; under setting [6], 1.02 ± 0.011.
With `CN1CCC[C@@H]1Cc1c[nH]c2ccc(CCS(=O)(=O)c3ccccc3)cc12` [Eletriptan HBr], the normalised cell viability runs as follows: under setting [1], 1.013 ± 0.0058; under setting [2], 1.03 ± 0.015; under setting [3], 1.01 ± 0.01; under setting [4], 1.02 ± 0.021; under setting [5], 1.002 ± 0.0067; under setting [6], 1.002 ± 0.0072.
As to `COc1ccc(NC(=O)c2ccc(-c3ccc(-c4noc(C)n4)cc3C)cc2)cc1N1CCN(C)CC1`, the normalised cell viability by setting is: under setting [1], 1.006 ± 0.0063; under setting [2], 0.000294 ± 0.00029; under setting [3], 1.02 ± 0.01; under setting [4], 0.00887 ± 0.01; under setting [5], 0.9987 ± 0.0023; under setting [6], 0.000181 ± 0.0015.
As to `COc1ccccc1N1CCN(CCCCNC(=O)c2ccc3ccccc3c2)CC1`, the normalised cell viability runs as follows: under setting [1], 0.9887 ± 0.0098; under setting [2], 0.984 ± 0.026; under setting [3], 0.998 ± 0.014; under setting [4], 0.988 ± 0.032; under setting [5], 0.9913 ± 0.0029; under setting [6], 0.961 ± 0.033.
`CCCCCCCCCCCCCCCc1cccc(O)c1C(=O)O` [Anacardic acid]: the normalised cell viability is 1 ± 0.015 under setting [1]; 1.02 ± 0.0063 under setting [2]; 1.01 ± 0.012 under setting [3]; 1.02 ± 0.022 under setting [4]; 1 ± 0.024 under setting [5]; 1.01 ± 0.019 under setting [6].
With `S=C(S)N1CCCC1` [Ammonium pyrrolidinedithiocarbamate], the normalised cell viability reads like this: under setting [1], 1 ± 0.015; under setting [2], 0.994 ± 0.024; under setting [3], 1.01 ± 0.018; under setting [4], 1.004 ± 0.01; under setting [5], 1.002 ± 0.0076; under setting [6], 0.416 ± 0.095.
As for `N=c1ccn2c(n1)O[C@H]1[C@H](O)[C@@H](CO)O[C@H]12` [Ancitabine hydrochloride], the normalised cell viability is, setting by setting: under setting [1], 0.16 ± 0.012; under setting [2], 0.103 ± 0.012; under setting [3], 0.652 ± 0.079; under setting [4], 0.211 ± 0.0064; under setting [5], 0.0511 ± 0.0082; under setting [6], 0.0465 ± 0.00057.
In the case of `FC(F)c1nc2ccccc2n1-c1nc(N2CCOCC2)nc(N2CCOCC2)n1`, the normalised cell viability amounted to 0.649 ± 0.029 under setting [1]; 0.627 ± 0.013 under setting [2]; 0.603 ± 0.038 under setting [3]; 0.702 ± 0.054 under setting [4]; 0.691 ± 0.048 under setting [5]; 0.831 ± 0.028 under setting [6].
Take `CS(=O)(=O)N1CCc2c(-c3cnc(N)nc3)nc(N3CCOCC3)nc21`: the normalised cell viability is 0.528 ± 0.021 under setting [1]; 0.513 ± 0.01 under setting [2]; 0.552 ± 0.058 under setting [3]; 0.627 ± 0.034 under setting [4]; 0.491 ± 0.024 under setting [5]; 0.651 ± 0.064 under setting [6].
Consider `Nc1cc(C(F)(F)F)c(-c2cc(N3CCOCC3)nc(N3CCOCC3)n2)cn1`, for which the normalised cell viability worked out at 0.6 ± 0.048 under setting [1]; 0.203 ± 0.0045 under setting [2]; 0.713 ± 0.038 under setting [3]; 0.411 ± 0.029 under setting [4]; 0.613 ± 0.059 under setting [5]; 0.0297 ± 0.0061 under setting [6].
Regarding `CSc1nc(N)c2ncn([C@@H]3O[C@H](COP(=O)(O)OP(=O)(O)O)[C@@H](O)[C@H]3O)c2n1` [2-Methylthioadenosine diphosphate trisodium], the normalised cell viability runs as follows: under setting [1], 1.007 ± 0.0058; under setting [2], 1.02 ± 0.026; under setting [3], 1.01 ± 0.012; under setting [4], 1.06 ± 0.082; under setting [5], 0.9917 ± 0.0072; under setting [6], 1 ± 0.017.
As for `C[C@@H]1C(=O)O[C@H]2C[C@@]34[C@H]5C[C@@H](C(C)(C)C)[C@]36[C@@H](OC(=O)[C@@H]6O)O[C@@]4(C(=O)O5)[C@]21O` [Ginkgolide A], the normalised cell viability is, setting by setting: under setting [1], 0.9947 ± 0.0084; under setting [2], 0.986 ± 0.01; under setting [3], 0.994 ± 0.016; under setting [4], 0.997 ± 0.02; under setting [5], 1.002 ± 0.0072; under setting [6], 0.9947 ± 0.0051.
As to `CCc1c(C(=O)NCCc2ccc(N3CCCCC3)cc2)[nH]c2ccc(Cl)cc12`, the normalised cell viability runs as follows: under setting [1], 1.01 ± 0.018; under setting [2], 0.993 ± 0.021; under setting [3], 1.027 ± 0.0058; under setting [4], 0.999 ± 0.011; under setting [5], 1 ± 0.0095; under setting [6], 0.982 ± 0.012.
In the case of `NCC=CC(=O)O` (stereo in doubt) [cis-4-Aminocrotonic acid], the normalised cell viability was found to be 0.992 ± 0.0092 under setting [1]; 0.993 ± 0.015 under setting [2]; 0.9857 ± 0.0042 under setting [3]; 0.9765 ± 0.0092 under setting [4]; 0.973 ± 0.0079 under setting [5]; 0.9753 ± 0.0086 under setting [6].
With `C[C@H]1C[C@H]2[C@@H]3CCC4=CC(=O)C=C[C@]4(C)[C@@]3(Cl)[C@@H](O)C[C@]2(C)[C@@]1(O)C(=O)CO` [Beclomethasone], the normalised cell viability by setting is: under setting [1], 0.998 ± 0.0017; under setting [2], 1.02 ± 0.01; under setting [3], 1.01 ± 0.01; under setting [4], 1; under setting [5], 0.803 ± 0.031; under setting [6], 0.738 ± 0.039.
